Screening data (PubChem BioAssay)
PI4K2A inh – qHTS for small molecular inhibitors of PI4K2A; activity change, negative = inhibition, % at 76.9 µM; hit rate 0.13% among 420,000; purified PI4K2A, ADP-Glo luminescence, 1 h; stronger effect = lower value; AID 1346378, 2018; in the data active = activity change below about -50%; inconclusive = mostly about -30% to -49%
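In this quantitative HTS, ADP production by PI4K2A was quantified luminescently after 1 h at ambient temperature; 100 microM adenosine served as plate-quality control.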
Tb PGK inh – qHTS Assay to Find Inhibitors of Phosphoglycerate Kinase; Phosphoglycerate kinase, glycosomal (Trypanosoma brucei brucei), P07378; PGK/GAPDH coupled, Kinase-Glo luminescence, 60 min; Potency, µM (highest dose often 57.5 µM), most hits filed as inhibitors; hit rate 0.043% among 380,000; AID 602233, 2012; note: nearly all actives have a fitted effect of over 60% in size
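Recombinant glycosomal PGK reaction used 1,3-bisphosphoglycerate generated in-well by GAPDH (100nM final) in 100mM TEA pH 7.6, 5mM MgCl2, 0.01% Tween-20. After 60 minutes at room temperature, ATP was read by Kinase-Glo Plus luminescence end-point.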
PINK1 modulator – A Quantitative High throughput Screen to Identify Chemical Modulators of PINK1 Expression. Potency, µM (series often up to 76.6 µM), actives largely listed as activators. PINK1 immunofluorescence, high-content cytometry, 24 h. hit rate 0.2% among 410,000; active = well fitted activation curve with a large enough effect; inconclusive = small, poorly fitted or top-dose-only effect; cell line not stated here; note: nearly all actives have a fitted effect of over 65% in size
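Stable cell line treated 24 h with compounds at 5 concentrations (CCCP controls), then fixed and immunostained for PINK1 plus nuclear and cell stains; PINK1 immunofluorescence quantified by laser-scanning microplate cytometry.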
CCT chaperon mod – High-Throughput Screening for Modulators of Cytosolic Chaperonin Activity; purified chaperonin ATPase assay, HTRF ADP detection, 30 min; activity change, % (test concentration not listed), hits read low; hit rate 0.3% among 360,000; AID 651819, 2012; in the data active = activity change below about -30%
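TRiC at 40 or 20 nM final (batch-dependent) in 30 mM Tris pH 7.4, 100 mM KCl, 5 mM MgCl2, 1 mM DTT, with compound at single 76 uM and 10 uM ATP, 30 min at 37 deg C. ADP detected by HTRF Transcreener, 665/615 ratio.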
GLS inh – qHTS for Inhibitors of Glutaminase (GLS) | Glutaminase kidney isoform, mitochondrial (Homo sapiens), O94925 | GLS enzymatic activity, qHTS titration | Potency, µM (series often up to 45.5 µM), usual class: inhibitors | hit rate 0.21% among 410,000 | AID 624170, 2012
Target sequence (O94925 whole entry, looked up, canonical isoform): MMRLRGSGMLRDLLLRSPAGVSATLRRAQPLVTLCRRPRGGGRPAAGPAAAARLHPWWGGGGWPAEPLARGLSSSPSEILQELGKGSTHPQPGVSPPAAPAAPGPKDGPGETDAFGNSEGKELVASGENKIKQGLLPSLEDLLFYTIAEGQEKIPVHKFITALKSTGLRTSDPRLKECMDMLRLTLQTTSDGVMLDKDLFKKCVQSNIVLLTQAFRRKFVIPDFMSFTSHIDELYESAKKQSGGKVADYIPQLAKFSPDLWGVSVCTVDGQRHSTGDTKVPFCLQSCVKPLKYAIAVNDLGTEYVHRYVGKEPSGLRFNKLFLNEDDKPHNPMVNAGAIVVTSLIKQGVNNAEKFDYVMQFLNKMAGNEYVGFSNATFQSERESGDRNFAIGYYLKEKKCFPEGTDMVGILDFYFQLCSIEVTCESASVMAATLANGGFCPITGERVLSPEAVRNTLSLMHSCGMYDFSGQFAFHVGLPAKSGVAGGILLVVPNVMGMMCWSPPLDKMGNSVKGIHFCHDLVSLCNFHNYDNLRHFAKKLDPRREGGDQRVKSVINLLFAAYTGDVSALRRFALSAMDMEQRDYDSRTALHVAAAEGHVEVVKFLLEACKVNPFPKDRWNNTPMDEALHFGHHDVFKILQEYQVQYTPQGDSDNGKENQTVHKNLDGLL
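Glutamate formation by hKGA was monitored fluorometrically using coupled glutamate oxidase, HRP and Amplex Red. Substrate was added as 1 mM L-glutamine solution; incubation was 30 min at RT after an initial read.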
Large screens that a line does not name were inactive. This is a sample that favours compounds with a hit; in the whole collection about 0.78% have one here. Unless noted, calls come from the whole dose curve; as a rule, active = well fitted curve in the direction sought with a large enough effect; inconclusive = small, poorly fitted or top-dose-only effect, or another doubt; inactive = no such curve, though single readings can be large; an effect the other way counts as inactive or inconclusive.

CCC(C)Sc1ccc(-c2nc3cc(C)ccn3c2NC2CCCCC2)cc1 (centres undefined)	PINK1 modulator 14.1µM
C[n+]1ccc(/C=C/c2cc[n+](C)c3ccccc23)c2ccccc21	PINK1 modulator 4µM (no result: PI4K2A inh, Tb PGK inh, CCT chaperon mod, GLS inh)
CCc1cc(C(=O)NCC2Cc3cccc(-c4ccc(C(=O)OC)cn4)c3O2)no1 (centres undefined)	none (no result: PI4K2A inh, Tb PGK inh, CCT chaperon mod, GLS inh)
CCCn1c(SCC(=O)NCc2ccco2)nnc1C(C)C	CCT chaperon mod -41.8
CCn1c(-c2cccnc2)nc2cc(NC(=O)COC)cc(C(=O)N3CC[C@@H]4CCCC[C@H]4C3)c21	none (no result: PI4K2A inh, Tb PGK inh, CCT chaperon mod, GLS inh)
O=C(COc1ccccc1C(=O)N/N=C\c1ccc(O)c(O)c1)N/N=C/c1ccc(O)c(O)c1	Tb PGK inh 2.24µM
O=C(COC(=O)COc1ccccc1F)Nc1ccc(Cl)cn1	none
O=C(CN1c2ccccc2Sc2ccccc21)NNC(=S)Nc1ccc(Cl)cc1	PINK1 modulator inconclusive, GLS inh 15.8µM
COc1ccccc1-n1cnc2sc(C)c(C)c2c1=O	CCT chaperon mod -94.0
Cc1nc(NCc2ccc3nsnc3c2)sc1-c1ccn(C)n1	none (no result: PI4K2A inh, Tb PGK inh, CCT chaperon mod, GLS inh)
CC(=O)N(C1=C(Cl)C(=O)c2ccccc2C1=O)C1CCCCC1	GLS inh 6.3µM
Cc1csc(N=Nc2ccc(N(C)C)cc2)[n+]1[O-]	PI4K2A inh -79.0, Tb PGK inh 15.8µM
O=C(CSc1nc2ccccc2c2nc3ccccc3n12)NCc1ccco1	PI4K2A inh -53.5
CO/N=C(\C(=O)N[C@@H]1C(=O)N2C(C(=O)OCOC(=O)C(C)(C)C)=C(C)CS[C@H]12)c1csc(N)n1	none (no result: PI4K2A inh, Tb PGK inh, PINK1 modulator, CCT chaperon mod)
COc1cc2ccccc2cc1C(=O)N/N=C/c1cccnc1	CCT chaperon mod -35
O=C(Nc1ccnn1C1CCN(C(=O)Cc2cccc(Cl)c2)CC1)C1CC1	none
Cc1cnc(C)c(-c2cc(F)cc3c2OC(CNC(=O)c2cc(Cl)ccc2F)C3)n1 (centres undefined)	none (no result: PI4K2A inh, Tb PGK inh, CCT chaperon mod, GLS inh)
COc1cccc(C(=O)NC2CC3CCCC(C2)N3CC(=O)Nc2ccc(N(C)C)cc2)c1 (centres undefined)	none
COC(=O)c1c(OCc2ccccn2)cc(=O)n2c1CCN(Cc1ccc3c(c1)CCCN3C)CC2	none (no result: PI4K2A inh, Tb PGK inh, CCT chaperon mod, GLS inh)
COc1cc(/C=N/NC(=O)C(=O)N2CCCCCC2)ccc1O	GLS inh 8.91µM
COc1cccc(C(=O)NC2CC3CCCC(C2)N3CC(=O)Nc2ccccc2)c1 (centres undefined)	GLS inh 6.31µM
C[n+]1cc2c3c(ccc2c2ccc4cc5c(cc4c21)OCO5)OCO3	GLS inh 3.2µM (no result: Tb PGK inh, CCT chaperon mod)
C=CC(=O)N1CCC[C@@H](n2nc(-c3ccc(Oc4ccccc4)cc3)c3c(N)ncnc32)C1	none (no result: PI4K2A inh, Tb PGK inh, CCT chaperon mod, GLS inh)
Cc1ccc2c(c1C)NC(C(=O)O)C1CC=CC21 (centres undefined)	Tb PGK inh inconclusive, GLS inh inconclusive (no result: PINK1 modulator)
Cc1ccccc1-c1cc(C(=O)Nc2sc(C(=O)OC(C)C)c(C)c2C#N)c2ccccc2n1	PINK1 modulator 13µM
O=C(NCC1(N2CCOCC2)CCCC1)c1cnn(-c2ncc3c(n2)-c2ccccc2CC3)c1C1CC1	none (no result: PI4K2A inh, Tb PGK inh, CCT chaperon mod, GLS inh)
CN(C)c1ccc(N=Nc2ccc(C(=O)O)cc2)cc1	none
COc1ccc2c(c1)OC(C)CN(CCNC(=O)c1csc(-c3cccs3)n1)C2 (centres undefined)	none (no result: PI4K2A inh, Tb PGK inh, CCT chaperon mod, GLS inh)
COc1ccc(-c2cc(C(=O)N3CCC3)c3ccccc3n2)cc1OC	none
O=c1c2ccccc2oc2ccc(-c3ccc4[nH]ccc4c3)cc12	none
CCOc1cc(/C=C2/C(=O)N(c3ccccc3)N=C2C)ccc1OC(=O)c1cccs1	PI4K2A inh -52
CCC(C)Sc1ccc(-c2nc3cnccn3c2NC2CCCCC2)cc1 (centres undefined)	none
COc1cc(/C=N/NC(=O)NC23CC4CC(CC(C4)C2)C3)ccc1O	GLS inh 7.94µM
O=C1/C(=C/C=C/c2ccco2)SC(=S)N1NS(=O)(=O)c1ccccc1	Tb PGK inh inconclusive, GLS inh 15.8µM
CN1C(=O)/C(=C\c2cc(N=Nc3ccccc3)ccc2O)SC1=S	PINK1 modulator 39.8µM
COc1cccc(NC(=S)/C(=C(\[O-])c2cc(C)n(-c3ccccc3F)c2C)[n+]2ccc(N(C)C)cc2)c1	PINK1 modulator 15.8µM
COc1cccc(C(=O)NC(C)c2nnc3n2CCN(CC=C(C)C)CC3)c1 (centres undefined)	none (no result: PI4K2A inh, Tb PGK inh, CCT chaperon mod, GLS inh)
O=C(CSc1nc2ccccc2c(=O)n1Cc1ccco1)NCc1ccccc1	none
CC(O)(COc1ccccc1)c1ccc2c(c1)CN(C/C=C/c1ccco1)CCO2 (centres undefined)	none (no result: PI4K2A inh, Tb PGK inh, CCT chaperon mod, GLS inh)
COCC1CCCN(Cc2ccc3c(c2)CN(C(=O)c2sc(C)nc2C)CCO3)C1 (centres undefined)	none (no result: PI4K2A inh, Tb PGK inh, CCT chaperon mod, GLS inh)
Oc1[nH]c2ccccc2c1N=Nc1ccccc1Cl	PINK1 modulator 31.6µM
Cc1ccc(C(=O)Oc2ccc(C(O)CNC(C)(C)C)cc2OC(=O)c2ccc(C)cc2)cc1 (centres undefined)	none (no result: Tb PGK inh, PINK1 modulator, CCT chaperon mod, GLS inh)
Cc1ccc(C)c(S(=O)(=O)NCCN2CCOCC2)c1	CCT chaperon mod -31
CCOC(=O)N1CCN(Cc2ccc3c(c2)CN(C(=O)c2cc(-c4ccccc4)no2)CCO3)CC1	none (no result: PI4K2A inh, Tb PGK inh, CCT chaperon mod, GLS inh)
O=C(COc1ccccc1[N+](=O)[O-])N/N=C/c1ccc(O)c([N+](=O)[O-])c1	none
Cc1ccc(-c2nc(-c3ccccn3)no2)cc1	PI4K2A inh -75, Tb PGK inh inconclusive
COc1ccc(N=Cc2c(O)c3ccccc3n2C(C)=O)cc1	PINK1 modulator 25µM
C=CCOc1ccc(/C=N/NC(=O)C(=O)N2CCCCCC2)cc1OC	none
O=c1[nH]c(/C=C2\C=Nc3ccccc32)c(O)n1Cc1ccccc1F	GLS inh 7.94µM
Cc1cc(/C=C(/C#N)c2nc3ccccc3[nH]2)c(C)n1-c1ccccc1C(=O)O	Tb PGK inh inconclusive
O=c1oc2cc(O)ccc2c2oc3cc(O)ccc3c12	GLS inh 7.9µM
O=C(Nc1ccc(S(=O)(=O)N2CCOCC2)cc1)c1cc(Cl)ccc1NS(=O)(=O)c1ccc(Cl)s1	none (no result: Tb PGK inh, PINK1 modulator, CCT chaperon mod, GLS inh)
CCOC(=O)C1=C(N)n2c(s/c(=C/c3ccco3)c2=O)=C(C(=O)OC)C1c1ccco1 (centres undefined)	none
CCOc1ccc(OCCC(=O)OCC(=O)Nc2ccc(Cl)cn2)cc1	CCT chaperon mod -32.7
CCOC(=O)c1c(-c2ccccc2)nc2c(C)cccn12	CCT chaperon mod -118.9
